Source: the supplement of paper PMC10681739

The sequences below were run against T1, ETS1 (UniProt P14921) (assay: TF binding intensity (PBM fluorescence), negative control probe (arbitrary fluorescence units); higher = stronger binding).
T1 sequence: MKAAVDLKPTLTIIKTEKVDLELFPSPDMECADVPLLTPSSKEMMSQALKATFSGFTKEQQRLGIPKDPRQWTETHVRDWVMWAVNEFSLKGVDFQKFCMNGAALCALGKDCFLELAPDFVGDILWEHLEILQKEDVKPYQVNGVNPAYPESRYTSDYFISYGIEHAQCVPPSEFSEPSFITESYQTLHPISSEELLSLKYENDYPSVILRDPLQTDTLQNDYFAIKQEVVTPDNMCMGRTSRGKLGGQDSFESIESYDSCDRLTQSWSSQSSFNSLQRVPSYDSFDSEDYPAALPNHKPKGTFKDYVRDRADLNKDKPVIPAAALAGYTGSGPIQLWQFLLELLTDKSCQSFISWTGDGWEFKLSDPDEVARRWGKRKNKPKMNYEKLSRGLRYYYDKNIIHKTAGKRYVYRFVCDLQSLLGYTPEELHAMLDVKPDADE
Procedure: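 gcPBM negative-control 36-bp genomic probes lacking TF binding sites. Each was incubated with recombinant human ETS1 or RUNX1 alone and detected by antibody fluorescence. Values are medians over replicate spots (4 spots for the ETS1-RUNX1 arrays, 3 for the ETS1-ETS1 array). The probes sit in constant array flanks that are not printed.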

Sequence | TF binding intensity
GCTCGCCTACCCACTGATTGCCAGTGTCCTGGGTGA (protein concentration 10 nM) | 107
CTATAGTATGTCAAAACCACAAAGACAATGTGCAGC (protein concentration 1 nM) | 466
GAAGCCAGTGAGCCAGGAGTGCTGATTGGTTAGGGA (protein concentration 10 nM) | 107
GGCGGCGCCGGCGGCTGCGGGGTTATCTCCGCGGCC (protein concentration 10 nM) | 107
ACGGAGCTTGCTCTGGCCATCTCTGTCCCTGCCTGT (protein concentration 10 nM) | 102
TCTTGTATTTTCCTAAAGATTTGTGTGCTGTTTCTC (protein concentration 10 nM) | 100
CAACGCAGACTACTAACCACTAGAGAATCCCAAGGC (protein concentration 1 nM) | 485
GAAATATGACAAAAAACCCCTATCCTATGATAAGTC (protein concentration 10 nM) | 146
CTGAGAGCCAGGCCCGTTCCCTCTGAACCTCAGTTC (protein concentration 10 nM) | 103
CCTGTTCTGTGTTTGGAGCCAGCAGAGCAGGGAGGA (protein concentration 10 nM) | 153
ACGTGTGGGGACCCAAGCTATCCCTAAGAAAGCACT (protein concentration 10 nM) | 115
GTCAAAGGCTCTGCAGAGTCAAGTAGCCTCCCACTT (protein concentration 10 nM) | 112
GTTTATTGCCCACAACATGTCAGGCACAGTGGGAAG (protein concentration 10 nM) | 132
TATTTCACGCAAATAAGCAGTGACTGAGGACACAGT (protein concentration 10 nM) | 117
CCCTAAGCGCCTGCGCACATTTGCGCATCGCTCTGC (protein concentration 10 nM) | 109
GTGAAACCAGGGCACAGGTAGAAATCCCTAGAGCAG (protein concentration 10 nM) | 138
CCACCGAGTGTTCTCGTTGCTCCACCGTAGCATCAG (protein concentration 10 nM) | 124
AGAAAGGCATGTCTCCAGGCTCTAAAGAGGCAAAGG (protein concentration 10 nM) | 117
CTAAATGGCATCTGATGTGGTATCTCTCCTCAGTTC (protein concentration 1 nM) | 455
AGAGGCATGAAAACAAATGAGACTAGGATGAGTTGG (protein concentration 10 nM) | 131

Sequence | TF binding intensity
GAGCAGGAGAAAATGTGTCTGAGAAAGAGCTAGGAG (protein concentration 10 nM) | 128
ACCTCATCGAAAGTCTCTCTGGAGGCTGAGTTTGTC (protein concentration 10 nM) | 123
TGATCTTTGCTTTGCTTTTTGAAAGATCTGGCAAGG (protein concentration 10 nM) | 104
GCCCATCATTGGAGTCCCTTGGGGGTATCTGGAGCA (protein concentration 10 nM) | 161
TGCTCTAGAGATGTGATCGTCCTCATTTCATGAAGG (protein concentration 10 nM) | 121
TGGACTATATCAAGTGTGAACGATCATACTTGTTAT (protein concentration 10 nM) | 124
ACTCTAGTTTGTGATTTTTAAAACGTTTGAAAGCCA (protein concentration 10 nM) | 124
AGAGCCACAGTGTGGCTTGGCTGGTAAATTATTTGT (protein concentration 10 nM) | 109
TAGTCCTGGAAAGGTCATGTCAACCCTCCTGCATAT (protein concentration 10 nM) | 115
AGACTGCATACTTATAAAGTGGAGTATGCAGATAAT (protein concentration 10 nM) | 119
ACTGCTTTTTCACACAGCATCTTAATTGGCCTGTTT (protein concentration 10 nM) | 118
GAAAGAGGCACATGGTGCCTCACAGCCTCCTCCCAG (protein concentration 10 nM) | 128
AACAGCCCCCTGAACTGCAGGGTGTGACTGTTAGCC (protein concentration 10 nM) | 140
ACTCATTAGCAGTGAGCCACAAAGACTCTCTGGAAG (protein concentration 1 nM) | 359
CCCCAGTAGAAGCCACCCAGCCTTTTGTTTGTTTTC (protein concentration 10 nM) | 133
TATCTTTATCATGATCCATTAAAGATGACAGAACTA (protein concentration 10 nM) | 127
CCCCTCCAGACTCCCCTGACCCAGGGTGGAGGACAT (protein concentration 10 nM) | 161
GAAATCCAGGAGAAAAATGCAGGACAGTCAGAGTAA (protein concentration 10 nM) | 106
AGAGAATCTGATTGGTTGTTGACCTTTGGGACAAGT (protein concentration 10 nM) | 105
TTCTAAAGAAATCACAGTCAAATCTACCATTTGCGT (protein concentration 10 nM) | 99.5
